Usually inhibition stands for the relative decrease from the control value, in per cent.

Where “and” joins values, the source holds several entries; their conditions need not be identical. Equal entries are not always repeated. Hit rate of the full screen: of about 290,000 compounds, about 230 (0.079%) were called active. Rule as the data show it: active = inhibition above about 40%; inactive = the rest. For the sample, actives were picked, then their nearest neighbours and some compounds at random.

This note sets out measurements from PubChem BioAssay AID1259398 (Fisher Drug Discovery Resource Center, 2018).

The target in the assay is Cyclic GMP-AMP synthase (Homo sapiens) (UniProt Q8N884). As to the kind of experiment: Biochemical Kinase-Glo luminescence primary assay, human cyclic GMP-AMP synthase inhibition (AID 1259398).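 Also: 0% = vehicle reaction and 100% = reaction without DNA for no activity.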 The conditions noted are these: recombinant h-cGAS, ATP depletion, at 12.5 µM, hits give high values.
Cyclic GMP-AMP synthase (Homo sapiens), sequence (Q8N884 whole entry, looked up): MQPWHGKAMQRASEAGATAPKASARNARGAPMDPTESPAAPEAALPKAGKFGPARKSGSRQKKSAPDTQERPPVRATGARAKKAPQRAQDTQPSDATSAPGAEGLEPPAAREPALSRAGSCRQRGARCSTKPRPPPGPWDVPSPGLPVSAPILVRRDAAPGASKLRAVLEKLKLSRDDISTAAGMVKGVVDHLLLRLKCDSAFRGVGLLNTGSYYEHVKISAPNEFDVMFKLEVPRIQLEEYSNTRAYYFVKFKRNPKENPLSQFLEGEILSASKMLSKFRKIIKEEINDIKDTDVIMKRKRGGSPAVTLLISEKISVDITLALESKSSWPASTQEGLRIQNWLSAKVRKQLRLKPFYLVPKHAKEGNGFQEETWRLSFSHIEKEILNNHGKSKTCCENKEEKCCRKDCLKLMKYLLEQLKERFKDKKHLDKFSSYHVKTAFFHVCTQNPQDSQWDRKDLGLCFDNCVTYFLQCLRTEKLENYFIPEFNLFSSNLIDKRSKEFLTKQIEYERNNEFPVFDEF
As for `COc1ccccc1OC1CCN(C(=O)CCC2(Cc3ccccc3)CCC(=O)N2)CC1` (stereo unspecified), the inhibition is -5.11% (inactive).
As for `Cc1cc(Nc2ccc3c(n2)C(=O)N(CC(=O)NCCCn2ccnc2)C3)n(C)n1`, the figure is -11.5% (inactive); as for `CC1CCCN(c2nn3c(C(=O)NCCN4CCCCCC4)cc(=O)nc3s2)C1` (stereo unspecified), -1.82% (inactive).
As for `Cc1csc(C2CCN(S(=O)(=O)c3ccc(F)cc3Cl)CC2)n1`, the figure is -7.52% (inactive); as for `O=C(c1cn[nH]c1-c1ccc(F)cc1)N1CCN(S(=O)(=O)c2ccccc2)CC1`, -8.02% (inactive).
As for `CCCc1nnc2sc(Cc3csc(C)n3)nn12`, the figure is -7.66% (inactive); as for `CC1CC(=O)C2C=Nc3ccccc3N=C2C1` (stereo unspecified), -2.79% (inactive); as for `CCC1CSC(=Nc2ccc(Cl)cc2)N1C(=O)c1ccc(C)nc1` (stereo unspecified), -0.466% (inactive).
As for `CC(=O)Nc1ccccc1OS(=O)(=O)c1ccc(Br)cc1`, the inhibition was 0.158% (inactive) and 5.4% (inactive).
Under `COc1cccc(C2Nc3ccccc3N=C3CC(C)(C)CC(=O)C32)c1OC` (stereo unspecified) stands -3.94% (inactive).
On to `N#Cc1cccc(COc2ccc(NC(=O)NCCO)cc2Cl)c1`, for which the inhibition was 0.266% (inactive).
`C=CCCC(O)CN(Cc1c(CC)nn(-c2ccccc2)c1Oc1cccc(OC)c1)CC1CC1` (stereo unspecified): the inhibition was -5.62% (inactive).
With `COc1cc(S(=O)(=O)Nc2c(F)cccc2F)cc(C(=O)O)c1OC`, the inhibition is 9.01% (inactive).
As for `CCN1CCN(c2ccccc2NS(=O)(=O)c2cc(Br)ccc2OC)CC1`, the figure is -2.43% (inactive); as for `CS(=O)(=O)N1CCC(C(=O)NCc2cc(-c3ccc4c(c3)OCCO4)on2)CC1`, -5.92% (inactive); as for `CCC(C(=O)N(CC(=O)N1CC(=O)N(c2cccc(Cl)c2C)C1)Cc1ccco1)c1ccccc1` (stereo unspecified), -7.01% (inactive).
Under `Cc1ccc(S(=O)(=O)Oc2c(CO)cc(C)cc2CO)cc1` stands -8.05% (inactive); under `O=C1NC(C(=O)N2Cc3cnc(-c4ccccc4)nc3C2)CO1` (stereo unspecified), -0.988% (inactive); under `Cc1c(C(=O)N2CCC(Cc3ccccc3)CC2)cnc2c(-c3cccc(C(F)(F)F)c3)cnn12`, -4.43% (inactive).
On to `NC(=O)C1CCCN1C(=O)NC(=O)CSc1ccccc1Cl` (stereo unspecified), for which the inhibition is 20.8% (inactive).
Under `CC(C)(CCl)C(=O)N1CCN(c2ncnc3c2nnn3-c2cccc(F)c2)CC1` stands -5.18% (inactive); under `COc1cc(CN(C)C(=O)c2cc(N3CCN(c4cccc(C(F)(F)F)c4)CC3)nc3ccccc23)cc(OC)c1OC`, -6.59% (inactive).
As for `CC(Nc1nc2c(c(=O)[nH]c(=O)n2C)n1Cc1ccccc1)c1ccccc1` (stereo unspecified), the figure is 2.23% (inactive); as for `O=C1CN(C(=O)C2CCCC2)CC(O)CN1Cc1cccc(F)c1` (stereo unspecified), 11.5% (inactive); as for `CC(CN1CCOCC1)NC(=O)N1CCCc2cc(F)c(F)cc21` (stereo unspecified), -4.63% (inactive).
For `COc1cccc(CN2CCCN(c3nc(Cc4ccccc4)nc4c3c(C)nn4-c3ccc(F)cc3)CC2)c1`, the inhibition was -3.74% (inactive).
Regarding `Cc1cccc(S(=O)(=O)N2CCN(c3cc(-n4ccnc4)nc(C)n3)CC2)c1`, the inhibition is -1.12% (inactive).
As for `COc1ccc2cnn(-c3cccc(Cl)c3)c(=O)c2c1OC`, the figure is -0.243% (inactive); as for `CC(Cn1cncn1)NC(=O)C1CCN(C)C(=O)C1` (stereo unspecified), -9.85% (inactive); as for `CN(Cc1nc2ccccc2n1C)C(=O)[C@H]1CCCO1`, -5.26% (inactive).
Take `Cc1[nH]c(/C=C2\C(=O)Nc3ccc(S(=O)(=O)Cc4c(Cl)cccc4Cl)cc32)c(C)c1C(=O)N1CCC[C@@H]1CN1CCCC1`: the inhibition was 63.1% (active).
As to `CCOC(=NCc1ccccc1)NC(=O)c1cccc(C(F)(F)F)c1`, the inhibition was -4.46% (inactive).
Under `Cc1cc(C)n(CC(=O)N2CC[C@@H]3CN(S(C)(=O)=O)[C@@H]3C2)n1` stands 66.4% (active); under `CC1CCc2c(sc(NC(=O)c3cccs3)c2C(=O)Nc2ccc(Cl)cc2)C1` (stereo unspecified), -14.3% (inactive).
As for `C=CCN(CC(=O)Nc1ccccc1C#N)S(=O)(=O)c1c(C)cc(C)cc1C`, the inhibition was -5.26% (inactive).
Under `Cc1ccc(/C=C/C(=O)N(C)C(C)c2cccc(S(N)(=O)=O)c2)o1` (stereo unspecified) stands -0.284% (inactive); under `O=[N+]([O-])c1cc(S(=O)(=O)C(F)(F)F)ccc1Oc1ccc2oc3c(c2c1)CCCC3`, 50.2% (active).
Under `CCOC(=O)C1(C)CCCN1C(=O)c1cc(C)on1` (stereo unspecified) stands -5.23% (inactive); under `COc1ccc(-c2nc3ccccc3c(=O)n2Cc2ccc(F)cc2)c(OC)c1OC`, -5.68% (inactive); under `O=c1c(O)c(Br)ccc2c(Br)c(O)c(O)c(O)c12`, 70.1% (active).
Under `O=C(c1cc(Cn2ccc3ccccc32)[nH]n1)N1CCCC1c1nccs1` (stereo unspecified) stands -1.07% (inactive); under `COCCN(CCC(=O)N1CCC(Cc2ccccc2)CC1)c1nc(Cc2cccc(OC)c2)ns1`, -5.55% (inactive).
As for `O=C(NCc1n[nH]c(=S)n1C1CC1)c1noc2c1CCCC2`, the inhibition was -5.91% (inactive).
Under `O=C(c1cc(-c2ccccc2F)on1)N1CCc2ccc(O)cc2C1` stands -0.786% (inactive); under `CCCCS(=O)(=O)N1CCCN(c2nc(CCC)nc3onc(-c4cccc(C(F)(F)F)c4)c23)CC1`, -3.14% (inactive).
Regarding `COc1cc(C(=O)Nc2oc3ccccc3c(=O)c2-c2ccccc2)cc(OC)c1OC`, the inhibition is -4.49% (inactive).
Consider `CCc1cnc(COc2ccc(OC3CCCCNC3=O)cc2)o1` (stereo unspecified), for which the inhibition is -10.1% (inactive).
Under `CN1C(=O)[C@]2(C)[C@H](c3ccccc31)[C@@H](C(N)=O)CN2C(=O)CC(C)(C)C` stands -2.6% (inactive).
Take `CCC(C(=O)N1CCN(C(C(=O)Nc2cccc(Cl)c2)C2CCCC2)CC1)c1ccccc1` (stereo unspecified): the inhibition is -0.887% (inactive).
`COC(=O)c1c(C)[nH]c(C(=O)N2CCCC2c2ccc(OC)cc2)c1C` (stereo unspecified): the inhibition is -3.09% (inactive).
As for `O=C(NCCc1ccccc1)c1cc(NC(=O)C(c2ccccc2)c2ccccc2)ccc1N1CCCCC1`, the figure is -3.47% (inactive); as for `O=[N+]([O-])c1cc(S(=O)(=O)C(F)(F)F)ccc1N1CCCC1`, -6.28% (inactive).
As to `CC(C)Nc1ccc(C(=O)N[C@H](C)C(C)(C)C)cn1`, the inhibition is -9.34% (inactive).
Under `CCn1nc(C(=O)O)c2c1CCC(N(C)CCn1ccnc1C)C2` (stereo unspecified) stands -7.94% (inactive); under `CCOC(=O)c1cc(-c2ccccc2)sc1NC(=O)CC1CCCC1`, -6.75% (inactive); under `O=C(c1cc(Cl)c2nc3ccccn3c(=O)c2c1)c1cc(F)ccc1O`, -5.02% (inactive).
